Compound activity deposited in PubChem by National Center for Advancing Translational Sciences (NCATS).
An excerpt weighted towards active compounds, which were near 5.7% of everything screened.
HepG2 tox: qHTS for Inhibitors of TGF-b: Cytotox Counterscreen; HepG2 CAGA-GFP viability, ATP luminescence, 18 h; Potency, µM (highest dose often 46.1 µM), for the others: at the top dose activity change, negative = cytotoxicity, most hits filed as cytotoxic; 410,000 compounds, 0.76% hits; note: potency is the fitted concentration of half-maximal effect
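HepG2 CAGA-GFP cells (1000/well, DMEM with 1% FBS) received compound, then TGF-beta at 500 pg/mL final, and were incubated 18 hours at 37 degrees C. Viability was read by CellTiter-Glo luminescence. Media-only wells were set as complete cell-killing and DMSO as no toxicity.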
S2 tox: Viability Counterscreen for Primary qHTS for Inhibitors of ATXN expression. S2 cells (HEK-293 line with an ATXN2-luciferase reporter) viability, CellTiter-Fluor protease fluorescence, 24 h. Potency, µM (doses to about 56.7 µM), most hits filed as cytotoxic. 400,000 compounds, 0.49% hits; note: potency is the fitted concentration of half-maximal effect; nearly all actives have a fitted effect of over 40% in size
IL1B secr inh: qHTS for Inhibitors of Inflammasome Signaling: IL-1-beta AlphaLISA Primary Screen. THP-1 LPS/ATP IL-1B secretion, AlphaLISA, 16 h; stronger effect = lower value. activity change, % at 57.5 µM. 360,000 compounds, 4.7% hits. AID 743279, 2014; in the data active = activity change below about -50%; inconclusive = mostly about -30% to -49%; note: % is set by controls: 0 for no effect and ±100 for the full control effect
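Secreted IL-1B measured by AlphaLISA bead assay after 16 h compound exposure of THP-1 cells; compounds (final up to 57.5 uM) added 1 h before LPS (250 ng/mL) and ATP (1.25 mM) stimulation; lower signal means less secretion.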
ATXN2 expr inh: Primary qHTS for Inhibitors of ATXN expression; HEK-293 ATXN2-luciferase reporter, luminescence, 24 h; Potency, µM (top dose mostly 57 µM), for the others: at the top dose activity change, negative = inhibition, hits mostly inhibitors; 360,000 compounds, 0.72% hits; AID 1745845, 2022; note: potency is the fitted concentration of half-maximal effect; % is set by controls: 0 for no effect and ±100 for the full control effect; nearly all actives have a fitted effect of over 55% in size
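ATXN2-luciferase reporter cells (luciferase flanked by upstream and downstream ATXN2 gene portions) were treated 24 h at 37 °C with compounds at up to 57 uM. SteadyGlo luminescence gave expression; GF-AFC fluorescence gave viability.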
TGFb SMAD3 inh: qHTS for Inhibitors of TGF-b; HepG2 CAGA-GFP TGF-b/SMAD3 reporter, GFP fluorescence, 18 h; TGF-beta stimulated, 500 pg/mL final; Potency, µM (top dose mostly 46.1 µM), without a hit: at the top dose activity, negative = inhibition, actives largely listed as inhibitors; 410,000 compounds, 1.2% hits; AID 588855, 2011; note: potency is the fitted concentration of half-maximal effect; % is set by controls: 0 for no effect and ±100 for the full control effect; nearly all actives have a fitted effect of over 65% in size
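First, reporter cells (HEPG2 CAGA-GFP) rested 2 h at 37 degrees C. Next, compounds were pinned in and TGF-beta added to 500 pg/mL final. After 18 h, GFP was imaged per cell and summed per well.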
Starred values were filed as active, the others as inactive; i = inactive; ? = inconclusive; / = not tested or not shown; [ ] = another dose, or the depositor's remark. Unless noted, calls come from the whole dose curve; as a rule, active = well fitted curve in the direction sought with a large enough effect; inconclusive = small, poorly fitted or top-dose-only effect, or another doubt; inactive = no such curve, though single readings can be large; an effect the other way counts as inactive or inconclusive.

SMILES | HepG2 tox | S2 tox | IL1B secr inh | ATXN2 expr inh | TGFb SMAD3 inh
COc1ccc(OC)c(Nc2cc(C(=O)NCCCN3CCOCC3)c3ccccc3n2)c1 | -17% | i | -63* | -1% | 0%
COc1cc(C(=O)Nc2ccccc2C(=O)NCc2cccnc2)cc(OC)c1OC | 3% | i | -58* | 0% | 4%
CCN(CC)CCN1c2ccccc2Sc2ccccc21 | -9% | ? | 0 | -8% | -7%
Cc1nc(-c2cccc(NC(=O)Nc3ccc([N+](=O)[O-])cc3)c2)no1 | -56% | i | / | 13µM* | ?
CC(=O)N1CCC(O)(c2cccc(C(F)(F)F)c2)CC1 | -3% | i | 0 | 0% | -4%
O=C1CCCC(O)=C1C=NCc1ccccc1 | 1% | i | 9 | 4.7µM* | -10%
Cc1ccc2c(c1)-c1c(ssc1=S)C(C)(C)N2C(=O)c1ccco1 | -15% | i | -57* | ? | ?
COc1ccc(C(CCNCc2ccc(N(C)C)cc2)c2ccccc2OC)cc1 (stereo not drawn) | -48% | i | -101* | ? | ?
CC(Nc1nc(N2CCNCC2)nc2ccccc12)c1ccccc1 (stereo not drawn) | -31% | ? | -104* | ? | ?
COC(=O)c1c(-c2cccs2)csc1NC(=O)c1cc(OC)cc(OC)c1 | -2% | i | / | 0% | 37%
Cc1ccc(CNC(=O)c2c[nH]n3c(=O)c(Cc4ccc(Cl)cc4)c(C)nc23)cc1 | 13µM* | i | / | -22% | ?
CC(NC(=O)CSc1n[nH]c(-c2ccccc2Cl)n1)c1nc2ccccc2n1C (stereo not drawn) | -20% | / | / | / | -29%
COc1ccc(CNc2ccncc2)c(OC)c1OC | -3% | i | 8 | 17%[2.22 µM] | 2%
O=C(CSc1nc2c([nH]c3ccccc32)c(=O)n1-c1ccc(F)cc1)NCc1ccc(F)cc1 | -15% | i | / | 7% | -7%
CCS(=O)(=O)c1ncc(Cl)c(C(=O)N(Cc2ccccc2)c2ccc(OC)cc2)n1 | 3.2µM* | / | / | / | 3.2µM*
O=C1CC(c2ccc(Cl)c([N+](=O)[O-])c2)c2ccc3ccccc3c2N1 (stereo not drawn) | -22% | i | -11 | -17% | ?
NC(=O)c1nsc(C(=O)N(c2ccc(F)cc2)C(C(=O)NCC2CCCO2)c2c[nH]c3ccccc23)c1N (stereo not drawn) | 3% | i | -60* | -15% | 20%
CC(=O)OCCCN(C)CC/C=C1/c2ccccc2CSc2ccccc21 | -41% | i | -70* | -5% | ?
COc1cccc(C(=O)N2CCCC(c3nc(SCCN4CCOCC4)ncc3C)C2)c1 (stereo not drawn) | / | i | / | / | /
CCCc1cc(=O)[nH]c2nnc(SCC(=O)Nc3ccc(OC)cc3)n12 | -21% | / | / | / | ?
O=C1CC(N(CCc2ccccc2)C(=S)Nc2ccccc2)C(=O)N1c1ccc(Br)cc1 (stereo not drawn) | 2.2µM* | ? | -12 | ? | ?
O=[N+]([O-])/C=C/c1cc2ccccc2[nH]1 | 20µM* | ? | -4 | / | ?
CC(C)CC(=O)N1CCN(Cc2ccc(C(F)(F)F)cc2)CC1 | -4% | ? | -6 | / | ?
COc1ccccc1C1CN(CCNC(=O)c2sccc2Cl)Cc2ccccc2O1 (stereo not drawn) | / | i | / | / | /
CCOCCCNC(=O)CN1C(=O)c2c(c3ccccc3n2C)C1c1ccc(OC)cc1 (stereo not drawn) | -2% | / | / | / | -21%
O=C(CSc1n[nH]c(-c2ccccc2Cl)n1)N1CCN(c2ccc(F)cc2)CC1 | 4% | / | / | / | -59%
O=C(Nc1ccc(F)c(Cl)c1)C1CCCC1 | 10µM* | i | -1 | -27% | 0%
